{"source": "the supplement of paper PMC8728848", "binders": {"B1": {"name": "MIC1 (Toxoplasma gondii), O00834 (protein)", "chain": "VGPEAYGEASHSHSPASGRYIQQMLDQRCQEIAAELCQSGLRKMCVPSSRIVARNAVGITHQNTLQWRCFDTASLLESNQENNGVNCVDDCGHTIPCPGGVHRQNSNHATRHEILSKLVEEGVQRFCSPYQASANKYCNDKFPGTIARRSKGFGNNVEVAWRCYEKASLLYSVYAECASNCGTTWYCPGGRRGTSTELDKRHYTEEEGIRQAIGSVDSPCSEVEVCLPKDENPPLCLDESGQISRT"}, "B2": {"name": "FaeGab (Escherichia coli) (protein)", "chain": "WMTGDFNGSVDIGGSITADDYRQKWEWKVGTGLNGFGNVLNDLTNGGTKLTITVTGNKPILLGRTKEAFATPVSGGVDGIPQIAFTDYEGASVKLRNTDGETNKGLAYFVLPMKNAEGTKVGSVKVNASYAGVFGKGGVTSADGELFSLFADGLRAIFYGGLTTTVSGAALTSGSAAAARTELFGSLSRNDILGQIQRVNANITSLVDVAGSYREDMEYTDGTVVSAAYALGIANGQTIEATFNQAVTTSTQWSAPLNVAITYY"}}, "experiment_in_all_cases": "glycan array binding signal (z-score within array); higher = stronger binding", "conditions_in_all_cases": "glycan notation: IUPAC condensed, linker removed", "key": {"[1]": {"molecular_target": "Fuc(a1-2)Gal(b1-4)[Fuc(a1-3)]GlcNAc(b1-3)Gal(b1-4)Glc", "outline": "(§1)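 Glycan array data came from 3228 arrays in the Consortium for Functional Glycomics database, and only arrays with an available protein sequence were kept. Glycan names were put into IUPAC-condensed notation, and columns mapping to the same glycan were averaged. The binding signal is a within-array Z-score, averaged across arrays of one protein sequence run at different concentrations or buffers and across linkers. A negative Z-score can be read as non-binding.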"}, "[2]": {"molecular_target": "Fuc(a1-2)[Gal(a1-3)]Gal(b1-4)GlcNAc(b1-3)Gal(b1-4)Glc", "outline": "as §1"}, "[3]": {"molecular_target": "Fuc(a1-3)[Gal3S(b1-4)]Glc", "outline": "as §1"}, "[4]": {"molecular_target": "Fuc(a1-6)GlcNAc", "outline": "as §1"}, "[5]": {"molecular_target": "Gal(b1-4)GlcNAc(b1-3)[Gal(b1-4)GlcNAc(b1-6)]Gal(b1-4)GlcNAc(b1-3)[Gal(b1-4)GlcNAc(b1-6)]Gal(b1-4)GlcNAc(b1-3)[Gal(b1-4)GlcNAc(b1-6)]Gal(b1-4)GlcNAc(b1-3)[Gal(b1-4)GlcNAc(b1-6)]Gal(b1-4)GlcNAc(b1-3)Gal(b1-4)Glc", "outline": "as §1"}, "[6]": {"molecular_target": "Glc(b1-3)Glc(b1-3)Glc(b1-3)Glc(b1-3)Glc(b1-3)Glc(b1-3)Glc", "outline": "as §1"}, "[7]": {"molecular_target": "Glc(b1-4)Glc", "outline": "as §1"}, "[8]": {"molecular_target": "Glc(b1-4)Glc(b1-4)Glc(b1-4)Glc(b1-4)Glc(b1-4)Glc(b1-4)Glc(b1-4)Glc(b1-4)Glc", "outline": "as §1"}, "[9]": {"molecular_target": "Glc(b1-4)Glc(b1-4)Glc(b1-4)Glc(b1-4)Glc(b1-4)Glc(b1-4)Glc(b1-4)Glc(b1-4)Glc(b1-4)Glc", "outline": "as §1"}, "[10]": {"molecular_target": "GlcNAc(a1-4)Gal(b1-3)[Fuc(a1-2)]Gal", "outline": "as §1"}, "[11]": {"molecular_target": "Kdn(a2-3)[GalNAc(b1-4)]Gal(b1-3)GlcNAc", "outline": "as §1"}, "[12]": {"molecular_target": "Man(a1-6)Man", "outline": "as §1"}, "[13]": {"molecular_target": "Neu5Ac(a2-3)Gal(b1-4)GlcNAc(b1-2)Man(a1-3)[Neu5Ac(a2-3)Gal(b1-4)GlcNAc(b1-2)Man(a1-6)]Man(b1-4)GlcNAc(b1-4)[Fuc(a1-6)]GlcNAc", "outline": "as §1"}, "[14]": {"molecular_target": "Neu5Ac(a2-3)Gal(b1-4)GlcNAc6S(b1-3)Gal6S(b1-3)GlcNAc6S", "outline": "as §1"}, "[15]": {"molecular_target": "Neu5Ac(a2-3)Gal(b1-4)[Fuc(a1-3)]GlcNAc(b1-3)Gal(b1-4)Glc", "outline": "as §1"}, "[16]": {"molecular_target": "Neu5Ac(a2-3)Gal6S(b1-4)[Fuc(a1-3)]GlcNAc6S(b1-3)Gal(b1-4)Glc", "outline": "as §1"}, "[17]": {"molecular_target": "Neu5Ac(a2-3)[GalNAc(b1-4)]Gal(b1-3)GalNAc(b1-4)[Neu5Ac(a2-3)]Gal(b1-4)Glc", "outline": "as §1"}, "[18]": {"molecular_target": "Neu5Ac(a2-3)[GalNAc(b1-4)]Gal(b1-4)Glc", "outline": "as §1"}, "[19]": {"molecular_target": "Neu5Ac(a2-6)Gal(b1-4)Glc", "outline": "as §1"}, "[20]": {"molecular_target": "Neu5Ac(a2-8)Neu5Ac(a2-3)Gal(b1-3)GalNAc(b1-4)[Neu5Ac(a2-8)Neu5Ac(a2-3)]Gal(b1-4)Glc", "outline": "as §1"}, "[21]": {"molecular_target": "Neu5Gc(a2-3)Gal(b1-3)GlcNAc(b1-3)Gal(b1-4)Glc", "outline": "as §1"}, "[22]": {"molecular_target": "Neu5Gc(a2-3)[GalNAc(b1-4)]Gal", "outline": "as §1"}, "[23]": {"molecular_target": "Neu5Gc(a2-6)Gal(b1-3)GlcNAc(b1-3)Gal(b1-4)Glc", "outline": "as §1"}, "[24]": {"molecular_target": "Neu5Gc(a2-6)Gal(b1-4)GlcNAc(b1-2)Man(a1-3)[Neu5Gc(a2-6)Gal(b1-4)GlcNAc(b1-2)Man(a1-6)]Man(b1-4)GlcNAc(b1-4)GlcNAc", "outline": "as §1"}, "[25]": {"molecular_target": "Neu5Gc(a2-6)GalNAc", "outline": "as §1"}, "[26]": {"molecular_target": "Xyl(a1-6)Glc(b1-4)[Xyl(a1-6)]Glc(b1-4)[Xyl(a1-6)]Glc(b1-4)Glc", "outline": "as §1"}, "[27]": {"molecular_target": "Fuc(a1-2)Gal(b1-4)[Fuc(a1-3)]GlcNAc(b1-3)Gal(b1-4)[Fuc(a1-3)]GlcNAc(b1-3)Gal(b1-4)[Fuc(a1-3)]GlcNAc", "outline": "as §1"}, "[28]": {"molecular_target": "Gal(a1-3)Gal", "outline": "as §1"}, "[29]": {"molecular_target": "Gal(b1-3)GlcNAc(b1-3)Gal(b1-4)GlcNAc", "outline": "as §1"}, "[30]": {"molecular_target": "Gal3S(b1-3)GlcNAc", "outline": "as §1"}, "[31]": {"molecular_target": "Gal6S(b1-4)GlcNAc", "outline": "as §1"}, "[32]": {"molecular_target": "Glc(a1-4)Glc", "outline": "as §1"}, "[33]": {"molecular_target": "Glc(a1-6)Glc(a1-6)Glc", "outline": "as §1"}, "[34]": {"molecular_target": "GlcNAc(b1-4)GlcNAc(b1-4)GlcNAc", "outline": "as §1"}, "[35]": {"molecular_target": "Man(a1-2)Man(a1-2)Man(a1-6)[Man(a1-3)]Man", "outline": "as §1"}, "[36]": {"molecular_target": "Neu5Ac(a2-3)Gal", "outline": "as §1"}, "[37]": {"molecular_target": "Neu5Ac(a2-3)[Neu5Ac(a2-6)]GalNAc", "outline": "as §1"}, "[38]": {"molecular_target": "Neu5Ac(a2-6)Gal(b1-4)GlcNAc(b1-3)Gal(b1-4)[Fuc(a1-3)]GlcNAc(b1-3)Gal(b1-4)[Fuc(a1-3)]GlcNAc", "outline": "as §1"}, "[39]": {"molecular_target": "Neu5Ac(a2-8)Neu5Ac(a2-8)Neu5Ac(a2-8)Neu5Ac(a2-3)[GalNAc(b1-4)]Gal(b1-4)Glc", "outline": "as §1"}, "[40]": {"molecular_target": "Neu5Ac(b2-6)Gal(b1-4)GlcNAc", "outline": "as §1"}, "[41]": {"molecular_target": "Neu5Gc(a2-6)Gal(b1-4)GlcNAc", "outline": "as §1"}}, "note": "The entries come from a sample that favours the strongest signals as a whole.", "data": [{"binder": "B1", "values": [{"measurement": "glycan array binding signal (z-score)", "setting": "[1]", "result": -0.296}, {"measurement": "glycan array binding signal (z-score)", "setting": "[2]", "result": -0.253}, {"measurement": "glycan array binding signal (z-score)", "setting": "[3]", "result": -0.041}, {"measurement": "glycan array binding signal (z-score)", "setting": "[4]", "result": -0.287}, {"measurement": "glycan array binding signal (z-score)", "setting": "[5]", "result": -0.287}, {"measurement": "glycan array binding signal (z-score)", "setting": "[6]", "result": -0.287}, {"measurement": "glycan array binding signal (z-score)", "setting": "[7]", "result": -0.287}, {"measurement": "glycan array binding signal (z-score)", "setting": "[8]", "result": -0.287}, {"measurement": "glycan array binding signal (z-score)", "setting": "[9]", "result": -0.287}, {"measurement": "glycan array binding signal (z-score)", "setting": "[10]", "result": -0.299}, {"measurement": "glycan array binding signal (z-score)", "setting": "[11]", "result": -0.274}, {"measurement": "glycan array binding signal (z-score)", "setting": "[12]", "result": -0.312}, {"measurement": "glycan array binding signal (z-score)", "setting": "[13]", "result": 2.46}, {"measurement": "glycan array binding signal (z-score)", "setting": "[14]", "result": 4.52}, {"measurement": "glycan array binding signal (z-score)", "setting": "[15]", "result": 0.087}, {"measurement": "glycan array binding signal (z-score)", "setting": "[16]", "result": 2.46}, {"measurement": "glycan array binding signal (z-score)", "setting": "[17]", "result": 1.29}, {"measurement": "glycan array binding signal (z-score)", "setting": "[18]", "result": 2.98}, {"measurement": "glycan array binding signal (z-score)", "setting": "[19]", "result": -0.342}, {"measurement": "glycan array binding signal (z-score)", "setting": "[20]", "result": -0.411}, {"measurement": "glycan array binding signal (z-score)", "setting": "[21]", "result": 2.33}, {"measurement": "glycan array binding signal (z-score)", "setting": "[22]", "result": 4.78}, {"measurement": "glycan array binding signal (z-score)", "setting": "[23]", "result": 2.08}, {"measurement": "glycan array binding signal (z-score)", "setting": "[24]", "result": 0.198}, {"measurement": "glycan array binding signal (z-score)", "setting": "[25]", "result": 4.8}, {"measurement": "glycan array binding signal (z-score)", "setting": "[26]", "result": -0.287}]}, {"binder": "B2", "values": [{"measurement": "glycan array binding signal (z-score)", "setting": "[27]", "result": -0.302}, {"measurement": "glycan array binding signal (z-score)", "setting": "[28]", "result": 0.089}, {"measurement": "glycan array binding signal (z-score)", "setting": "[29]", "result": -0.347}, {"measurement": "glycan array binding signal (z-score)", "setting": "[30]", "result": -0.012}, {"measurement": "glycan array binding signal (z-score)", "setting": "[31]", "result": -0.201}, {"measurement": "glycan array binding signal (z-score)", "setting": "[32]", "result": 8.87}, {"measurement": "glycan array binding signal (z-score)", "setting": "[33]", "result": 10.2}, {"measurement": "glycan array binding signal (z-score)", "setting": "[7]", "result": 4.4}, {"measurement": "glycan array binding signal (z-score)", "setting": "[34]", "result": 0.132}, {"measurement": "glycan array binding signal (z-score)", "setting": "[35]", "result": 1.91}, {"measurement": "glycan array binding signal (z-score)", "setting": "[36]", "result": -0.477}, {"measurement": "glycan array binding signal (z-score)", "setting": "[37]", "result": -0.489}, {"measurement": "glycan array binding signal (z-score)", "setting": "[38]", "result": -0.433}, {"measurement": "glycan array binding signal (z-score)", "setting": "[39]", "result": -0.352}, {"measurement": "glycan array binding signal (z-score)", "setting": "[40]", "result": -0.473}, {"measurement": "glycan array binding signal (z-score)", "setting": "[41]", "result": -0.5}]}]}
